# An excerpt weighted towards active compounds, which were near 6.2% of everything screened.
# HCMV antiviral: qHTS Assay for inhibitors of the human cytomegalovirus (HCMV); HFF cells, HCMV-luciferase reporter, 72 h; stronger effect = lower value; AID 1259415, 2018; 410,000 compounds, 4.5% hits; activity change, negative = inhibition, % at 57.5 µM; in the data active = activity change below about -60%; inconclusive = no clear call, values can overlap the other calls; inactive = above about -39%
#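 Inhibition of viral replication was scored as loss of reporter luminescence in HFFs infected with HCMV-luciferase (MOI 1 PFU/cell) for 72 h; compounds tested at 2 doses, normalized to buffer and Salinomycin controls.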
# LASV entry inh: qHTS for Inhibitors of binding or entry into cells for Lassa Virus. Lassa virus pseudotype entry inhibition, cell reporter. Potency, µM (doses to about 37.9 µM), for inactives: at the top dose activity change, negative = inhibition, most hits filed as inhibitors. 300,000 compounds, 1.2% hits. AID 540256, 2011; calls by dose curve; tested in HEK293 cells; also: potency is read from the fitted curve at half-maximal effect; nearly all actives have a fitted effect of over 50% in size
# FMDV antiviral: High Throughput Screening for Foot and Mouth Disease Virus Antivirals; 410,000 compounds, 1.2% hits; AID 1159524, 2015; Potency, µM (series often up to 57.9 µM), for the others: at the top dose activity change, negative = inhibition, hits mostly inhibitors; FMDV antiviral cell-based qHTS; calls by dose curve; tested in HEK293T cells; also: read-out not given here; potency is read from the fitted curve at half-maximal effect; nearly all actives have a fitted effect of over 45% in size
# MARV entry inh: qHTS for inhibitors of binding or entry into cells for Marburg Virus. AID 540276, 2011. Marburg virus pseudotyped entry inhibition, cell reporter. 300,000 compounds, 1.8% hits. Potency, µM (highest dose often 37.8 µM), for inactives: at the top dose activity change, negative = inhibition, most hits filed as inhibitors; calls by dose curve; tested in HEK293 cells; also: potency is read from the fitted curve at half-maximal effect
# An asterisk follows results filed as active; ? = inconclusive; . = not tested or not shown; [ ] = another dose, or the depositor's remark. % is scaled to controls: 0 for no effect and ±100 for the full control effect.
SMILES,HCMV antiviral,LASV entry inh,FMDV antiviral,MARV entry inh
Cn1cc(CN(C(=O)Nc2ccc(Cl)c(Cl)c2)C2CCCCC2)c2ccccc21,28,0%[46.1 µM],37%,-3%[46.1 µM]
CCN(CC)C(=O)CC(c1ccc(F)cc1)c1ccc(OC)cc1 (stereo unspecified),-67*,-24%,-30%,-25%
NSc1nc(N)c2nc(-c3ccccc3)c(-c3ccccc3)nc2n1,32,-5%,?,-16%[46.1 µM]
O=[N+]([O-])c1ccc2c(c1)/C(=N\O)c1ccccc1-2,-85*,-3%,-2%,?
COCCNC(=O)CSc1c2c(nc3cc(Cl)ccc13)CCCC2,5,?,?,?
CCc1ccc(NC(=O)c2ccc(F)c(S(=O)(=O)N(CC)c3ccccc3)c2)cc1,-10,?,?,?
Cc1ccc(C(=O)NCC(c2ccc3c(c2)OCO3)N2CCN(C)CC2)cc1C (stereo unspecified),-19,10%[46.1 µM],-10%,.
COc1ccc(-c2cc(C(=O)Nc3sc4c(c3C#N)CCCC4)c3ccccc3n2)cc1,-32,0%,1%,?
CCCCOc1ccc(C(=O)NCCc2csc(-c3ccc(OC)cc3)n2)cc1,-61*,?,?,.
O=C(Nc1ccc(F)cc1)N1CCN(CCc2ccccc2)CC1,3,5%[46.1 µM],-9%,-18%[46.1 µM]
CC(C)(C)n1nnnc1C(c1cccs1)N(Cc1ccccc1)Cc1cccnc1 (stereo unspecified),-39,3%,?,-7%
Fc1cc(Br)ccc1COc1ccc(-c2nnco2)cc1,28,.,23%,.
O=C(Cn1ncc(Cl)c(Cl)c1=O)N1CCOCC1,-99*,?,0%,?
COC(=O)c1scc(C)c1NC(=O)Nc1ccccc1,-99*,1%,-13%,-3%[46.1 µM]
CC(C)Nc1ccc(-c2nc(-c3ccncc3)no2)cc1[N+](=O)[O-],9,16%[46.1 µM],33%,1%[46.1 µM]
CC(C)(C)NC(=O)C(c1ccc(-c2ccccc2)cc1)N(C[C@H]1CC[C@@H]([C@@H]2CC[C@H](CO)O2)O1)C(=O)c1ccc2ccccc2c1 (stereo partly specified),-100*,.,0%,.
O=c1c2cc3c(cc2nc2sc(Nc4ccc(F)c(Cl)c4)nn12)OCO3,23,?,-7%,22%[46.1 µM]
Cc1cc(C(=O)COC(=O)c2ccccc2Br)c(C)n1CC1CCCO1 (stereo unspecified),.,?,0.4µM*,?
O=C(CSc1c2c(nc3ccc(Cl)cc13)CCCC2)N1CCN(C(=O)c2ccco2)CC1,52,.,25µM*,.
CCCCNC(=O)CCn1nc(-c2ccc(C)cc2)c2ccccc2c1=O,-72*,.,2%,.
Cc1ccc(C2NC(=S)NC3=C2C(=O)CCC3)cc1 (stereo unspecified),100,-11%,8%,18%[46.1 µM]
COc1ccc(OC)c(C(=O)/C=C/c2cccnc2)c1,-100*,?,?,?
COc1ccc(NS(=O)(=O)c2ccc(-c3cnc(C4CC4)o3)cc2)cc1OC,-74*,.,-20%,.
CCOc1ccc(OCC(O)CNC2CCN(Cc3ccccc3)CC2)cc1 (stereo unspecified),-64*,6.3µM*,-17%,1.6µM*
CN(Cc1ccc(Cl)cc1Cl)C(=O)C1CSC2(C)CCC(=O)N12 (stereo unspecified),-36,.,?,.
SMILES,HCMV antiviral,LASV entry inh,FMDV antiviral,MARV entry inh
COc1ccc(-c2cc(C(=O)Oc3ccccc3)c3cc(C)ccc3n2)cc1,53,2%[46.1 µM],18%,.
Cc1cccc(CNc2ncnc3ccc(-c4ccoc4)cc23)c1,14,.,?,.
COc1cccc(-c2cc(C(F)(F)F)nc(-n3nc(C)c(Br)c3C)n2)c1,-13,4%[46.1 µM],0%,2%[46.1 µM]
COc1ccc(CCC(=O)NCCc2csc(-c3ccc(C(F)(F)F)cc3)n2)cc1,-16,-25%[46.1 µM],-6%,.
COc1ccc(NC(NC(=O)c2ccc(OC)cc2)C(Cl)(Cl)Cl)cc1 (stereo unspecified),-27,?,-27%,?
CC(=O)N1CN(C2CCCC2)Cc2c1sc1c2CCCC1,14,0%,57%,-22%
Cc1cccc(C)c1NC(=O)N1CCN(c2nc3ccccc3s2)CC1,-70*,?,0%,?
Cc1cc(Nc2ccc(F)cc2)nc(-n2nc(C)cc2C)n1,-83*,-11%[46.1 µM],-10%,.
CCN(CC)S(=O)(=O)c1cccc(-c2nnc(SCCOc3ccccc3)o2)c1,-68*,10µM*,?,?
CCOC(=O)c1c(-c2ccccc2)oc2ccc(N(C(C)=O)S(=O)(=O)c3cc(C)ccc3C)cc12,-106*,-11%[46.1 µM],11%,-12%[46.1 µM]
CCc1ccccc1NC(=S)NCCSc1ccc(Cl)cc1,-88*,?,1%,?
CCOC(=O)c1ccc(-c2ccc(/C=C(\C#N)c3nc4ccc(C)cc4[nH]3)o2)cc1,-79*,?,-19%,.
Cc1c(C)c2c(OCC(=O)NCC(C)C)cc3c(c2oc1=O)CCC(C)(C)O3,5,.,18µM*,.
CCC(Oc1ccccc1F)C(=O)N1CCC(c2nc3ccccc3s2)CC1 (stereo unspecified),-27,-4%[46.1 µM],25µM*,?
COCCCNCCOCCOc1ccc(Cl)cc1C(C)(C)C,?,?,-25%,5.8µM*
Cc1ccnc(NC(=O)CS(=O)(=O)c2ccccc2)c1,15,19%[46.1 µM],56%,?
C=CC(=O)N1C/C(=C/c2ccc(Cl)cc2)C(=O)/C(=C\c2ccc(Cl)cc2)C1,-100*,2.2µM*,8.9µM*,?
Cc1cccc(N(C)c2nc3ccc(C(=O)c4ccccc4)cc3n3c(C)nnc23)c1,0,-6%[46.1 µM],?,.
CCOc1ccc(Nc2cc(C)nc3ccc(C)cc23)cc1,-74*,11µM*,?,?
Cc1ccc(C(=O)Nc2ccon2)cc1S(=O)(=O)N1CCCCCC1,-101*,1%,15%,8%
Cn1c(/C=C/c2cccc([N+](=O)[O-])c2)c([N+](=O)[O-])c(=O)n(C)c1=O,-102*,?,13µM*,8.9µM*
CCOc1ccc(-c2nnc(SCC(=O)Nc3cccc(OC)c3)nc2-c2ccc(OCC)cc2)cc1,1,?,-2%,.
Cc1ccc(C(=O)N2CCN(c3ncnc4c3cnn4-c3ccccc3)CC2)cc1,-77*,.,.,.
COc1ccc(-c2cc(C(F)(F)F)nc(S(=O)(=O)CCCC(=O)Nc3ccccc3C(F)(F)F)n2)cc1OC,-100*,0%[46.1 µM],22µM*,-19%[46.1 µM]
O=C(O)c1ccc(C(=O)C(=O)c2ccccc2)cc1,0,0%,15%,18%[46.1 µM]
COc1ccc(OC)c(CN2CCCC(c3nc(-c4ccncc4)ncc3-c3ccccc3C)C2)c1 (stereo unspecified),.,.,4%,.
O=C(NC(=S)N1CCN(CCO)CC1)C12CC3CC(CC(C3)C1)C2,-73*,23%[46.1 µM],-12%,?
